Data taken from ChEMBL document CHEMBL4513146, “CO-ADD screening of Karazin Kharkiv National University (Ukraine) compounds”.
Entries with a potency or affinity are not part of this list.

Each molecule was assayed on Staphylococcus aureus. Details: Concentration 32 ug.mL-1;; ASSAY_TEST Inhibition of Bacterial Growth; detection method Absorption (OD600); MEDIA CAMHB; plate type 384well; NBS; CORNING #3640; time 18 hr.

Row | Structure (SMILES) | Inhibition [%]
1 | Cn1c(=O)c2ccc(C(=O)NC3CCCC3)cc2n2c(SCc3c(F)cccc3Cl)nnc12 | 12.53
2 | COc1ccc(NC(=O)c2ccc3nn(CC(=O)Nc4ccc(C(C)C)cc4)c(=O)n3c2)cc1 | 9.69
3 | Cc1ccc(-n2ccn3c(SCC(N)=O)nnc3c2=O)cc1C | 19.3
4 | CCOC(=O)c1ccc(NC(=O)Cn2nc3ccc(C(=O)Nc4cccc(C)c4)cn3c2=O)cc1 | 1.34
5 | CC(C)CCn1c(=O)c2sccc2n2c(=O)n(Cc3ccccc3Cl)nc12 | 8.43
6 | COc1ccc(NC(=O)Cn2nc3ccc(-c4ccc(Cl)cc4)nn3c2=O)cc1 | 8.85
7 | O=C(Cn1nc2ccc(SCc3ccc(Cl)cc3)nn2c1=O)NCc1ccc2c(c1)OCO2 | -2.67
8 | COc1ccccc1NC(=O)Cn1c(=O)c2nnc(C(C)C)n2c2ccccc21 | 22.81
9 | CCOc1ccc(NC(=O)Cn2nc3c4cc(-c5ccc(Cl)cc5)nn4ccn3c2=O)cc1 | 0.29
10 | Cc1ccc(-c2cc3c4nn(CC(=O)N5CCN(c6ccc(F)cc6)CC5)c(=O)n4ccn3n2)cc1C | 6.16
11 | CCCCc1ccc(NC(=O)Cn2c(=O)c3nnc(C(C)C)n3c3ccccc32)cc1 | 13.14
12 | CC(C)c1nnc2c(=O)n(CC(=O)Nc3ccc(F)cc3F)c3ccccc3n12 | 12.23
13 | CCOc1ccc(-n2ccn3c(SCC(=O)Nc4ccc5c(c4)OCCO5)nnc3c2=O)cc1 | 4.27
14 | CC(C)c1ccc(Cn2c(=O)c3sccc3n3c(SCc4cccc(C(F)(F)F)c4)nnc23)cc1 | 11.56
15 | Cc1ccc(NC(=O)Cn2nc3c4cc(-c5ccc(Cl)cc5)nn4ccn3c2=O)cc1C | 10.49
16 | CCc1nnc2c(SCC(=O)Nc3cccc(C(C)=O)c3)nc3ccccc3n12 | 2.41
17 | CC(C)c1nnc2c(=O)n(CC(=O)Nc3ccc4c(c3)OCO4)c3ccccc3n12 | -1.02
18 | Cc1ccc(CN(c2ccc(F)cc2)S(=O)(=O)c2ccc3nnc(C)n3c2)cc1 | -8.78
19 | Cc1ccc(N(Cc2cccc(C)c2)S(=O)(=O)c2cccn3c(C)nnc23)cc1 | -2.01
20 | COc1ccc(-c2cc3c4nnc(SCC(=O)Nc5cccc(Cl)c5C)n4ccn3n2)cc1 | -7.92

Row | Structure (SMILES) | Inhibition [%]
21 | CC(C)CCNC(=O)CSc1nnc2c(=O)n(Cc3ccc(F)cc3)ccn12 | 8.45
22 | CC(C)c1ccc(NC(=O)Cn2nc3ccc(SCc4ccc(Cl)cc4)nn3c2=O)cc1 | 4.11
23 | CCOc1ccc(NC(=O)Cn2c(=O)c3nnc(C(C)C)n3c3ccccc32)cc1 | 13.61
24 | Cc1ccc(Oc2nc3ccccc3n3c(=O)n(CC(=O)Nc4ccccc4C(F)(F)F)nc23)cc1 | 11.78
25 | CCCN(C)c1nccn2c(=O)n(CC(=O)Nc3cccc(C(F)(F)F)c3)nc12 | 6.48
26 | Cc1ccc(Oc2nccn3c(=O)n(CC(=O)Nc4ccc(Br)cc4)nc23)cc1 | 6.95
27 | O=c1c2nnc(-c3cccc([N+](=O)[O-])c3)n2ccn1-c1ccc(F)cc1 | 13.28
28 | CCOC(=O)c1ccc(NC(=O)Cn2nc3ccc(S(=O)(=O)C(C)(C)C)nn3c2=O)cc1 | 5.05
29 | COc1ccc(NC(=O)CSc2nnc3ccc(C(=O)Nc4cccc(F)c4)cn23)cc1 | 8.78
30 | COc1ccc(-c2cc3c4nnc(SCC(=O)Nc5ccc(C#N)cc5)n4ccn3n2)cc1 | -3.8
31 | Cc1nnc2c(=O)n(CC(=O)NC3CCCC3)c3ccccc3n12 | 4.23
32 | COc1cccc(Oc2nccn3c(=O)n(CC(=O)Nc4ccc5c(c4)OCCO5)nc23)c1 | 9.52
33 | O=C(Cn1nc2c(Sc3ccccc3)nccn2c1=O)Nc1cccc(Cl)c1F | 9.57
34 | C=Cc1ccc(CSc2nnc3c(=O)n(-c4ccc(Br)cc4)ccn23)cc1 | 2.47
35 | Cc1ccc(NC(=O)Cn2c(=O)c3nnc(C)n3c3ccccc32)cc1C | 17.12
36 | Cc1cccc(-c2nc(CSc3nc4ccccc4n4c(C)nnc34)c(C)o2)c1 | 9.9
37 | COc1cccc(Oc2nccn3c(=O)n(CC(=O)NC4CCCCC4)nc23)c1 | 3.01
38 | Cc1cccc(CSc2nnc3c(=O)n(-c4ccc(Br)cc4)ccn23)c1 | 20.89
39 | Cc1ccc(-n2ccn3c(=O)n(Cc4c(F)cccc4Cl)nc3c2=O)cc1C | 10.39
